In PubChem BioAssay (Tox21):
Records with an inconclusive call do not appear. Calls of active or inactive are those of the source. Unless noted, calls come from the whole dose curve; as a rule, active = well fitted curve in the direction sought with a large enough effect in the repeat runs; inconclusive = weak or mixed curves; inactive = no such curve, though single readings can be large; an effect the other way counts as inactive or inconclusive.

What was measured:
[1] = qHTS assay to identify aromatase inhibitors - cell viability counter screen (AID 743084);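 note: cells stimulated with testosterone during compound exposure; nearly all actives have a fitted effect of over 55% in size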
[2] = biological target: Aryl hydrocarbon receptor (Homo sapiens) (UniProt P35869); assay: qHTS assay to identify small molecule that activate the aryl hydrocarbon receptor (AhR) signaling pathway (AID 743085);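 note: HG2L7.5c1 human HepG2 liver cells with stably integrated DRE-driven firefly reporter; series mostly up to about 70 µM; nearly all actives have a fitted effect of over 15% in size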
Aryl hydrocarbon receptor (Homo sapiens), sequence (P35869 whole entry, looked up): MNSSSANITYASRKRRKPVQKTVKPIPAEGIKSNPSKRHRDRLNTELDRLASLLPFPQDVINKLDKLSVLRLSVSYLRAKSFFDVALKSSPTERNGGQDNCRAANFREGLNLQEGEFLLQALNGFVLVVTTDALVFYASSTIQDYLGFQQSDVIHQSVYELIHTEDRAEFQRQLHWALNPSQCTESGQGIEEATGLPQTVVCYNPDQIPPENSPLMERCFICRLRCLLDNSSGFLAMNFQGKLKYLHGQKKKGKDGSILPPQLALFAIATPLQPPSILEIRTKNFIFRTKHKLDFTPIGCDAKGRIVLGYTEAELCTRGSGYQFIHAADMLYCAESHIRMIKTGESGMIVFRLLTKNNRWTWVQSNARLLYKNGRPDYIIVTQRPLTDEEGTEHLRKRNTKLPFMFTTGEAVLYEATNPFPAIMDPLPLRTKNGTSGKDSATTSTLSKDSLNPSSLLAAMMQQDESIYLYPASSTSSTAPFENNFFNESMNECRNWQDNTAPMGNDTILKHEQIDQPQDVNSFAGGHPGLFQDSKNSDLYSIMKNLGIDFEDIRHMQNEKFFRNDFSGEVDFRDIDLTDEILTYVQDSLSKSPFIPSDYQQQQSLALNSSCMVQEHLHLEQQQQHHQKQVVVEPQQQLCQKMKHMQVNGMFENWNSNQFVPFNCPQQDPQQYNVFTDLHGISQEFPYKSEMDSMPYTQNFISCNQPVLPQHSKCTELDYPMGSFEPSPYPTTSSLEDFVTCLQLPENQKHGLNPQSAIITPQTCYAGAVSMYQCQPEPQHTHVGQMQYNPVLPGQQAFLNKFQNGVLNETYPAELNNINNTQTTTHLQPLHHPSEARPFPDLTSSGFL
How it was run: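 Measured in HG2L7.5c1 cells: CellTiter-Fluor signal (30 min incubation, 37C) for viability, then luciferase luminescence (30 min, room temperature). Compound contact time was 24 h at 37C, following a 5 h pre-incubation.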

[3] = qHTS assay to identify small molecule that activate the aryl hydrocarbon receptor (AhR) signaling pathway - cell viability counter screen (AID 743086);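 note: HepG2 liver cells carrying the AhR DRE luciferase reporter; series mostly up to about 70 µM; nearly all actives have a fitted effect of over 45% in size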
How it was run: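 Cytotoxicity counter screen: CellTiter-Fluor signal (30 min, 37 C) in 4000 HepG2 cells/well carrying the DRE-luciferase reporter, following 24 h compound exposure at 37 C.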

[4] = biological target: Peroxisome proliferator-activated receptor gamma (Homo sapiens) (UniProt P37231); assay: qHTS assay to identify small molecule agonists of the peroxisome proliferator-activated receptor gamma (PPARg) signaling pathway (AID 743094; active = well fitted activation curve with a large enough effect in the signal ratio in the repeat runs, not every such curve was filed as active; the % refers to the signal ratio)
Peroxisome proliferator-activated receptor gamma (Homo sapiens), sequence (P37231 whole entry, looked up): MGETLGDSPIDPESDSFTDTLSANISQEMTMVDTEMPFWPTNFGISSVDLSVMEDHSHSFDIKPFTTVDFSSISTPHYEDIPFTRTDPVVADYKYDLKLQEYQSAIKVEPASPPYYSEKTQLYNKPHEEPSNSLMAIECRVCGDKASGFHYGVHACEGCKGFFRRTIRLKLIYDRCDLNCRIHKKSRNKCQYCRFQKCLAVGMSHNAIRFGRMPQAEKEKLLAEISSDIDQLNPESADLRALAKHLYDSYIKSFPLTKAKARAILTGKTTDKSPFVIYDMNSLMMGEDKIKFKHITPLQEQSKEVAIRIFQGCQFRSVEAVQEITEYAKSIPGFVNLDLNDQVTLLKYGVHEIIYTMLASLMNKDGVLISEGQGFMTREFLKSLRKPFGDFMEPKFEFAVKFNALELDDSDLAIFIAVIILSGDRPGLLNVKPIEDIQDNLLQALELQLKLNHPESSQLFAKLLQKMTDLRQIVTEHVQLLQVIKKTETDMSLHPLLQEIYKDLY
How it was run: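 HEK293H PPARg-bla cells, 5 h settle at 37C/5% CO2; compound (DMSO) 17 h, 37C; B/G FRET substrate 1 h RT; fluorescence intensity read-out. qHTS format.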

[5] = qHTS assay to identify small molecule antagonists of the peroxisome proliferator-activated receptor gamma (PPARg) signaling pathway - cell viability counter screen (AID 743194); note: nearly all actives have a fitted effect of over 55% in size
How it was run: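 Viability was measured as CellTiter-Glo luminescence in GeneBLAzer PPARg UAS-bla HEK293H cells. These cells had been exposed 17 h at 37 C to compounds together with rosiglitazone at 50 nM final, with the beta-lactamase readout taken in the same wells.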

[6] = qHTS assay for small molecule agonists of the antioxidant response element (ARE) signaling pathway (AID 743202; active = well fitted activation curve with a large enough effect in the signal ratio in the repeat runs, not every such curve was filed as active; the % refers to the signal ratio)
How it was run: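 Beta-lactamase reporter activity, read as fluorescence intensity, reflects ARE/Nrf2 pathway induction in HepG2 cells after 16 h compound exposure at 37 C; substrate loading was 2 h at room temperature.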

[7] = qHTS assay for small molecule agonists of the antioxidant response element (ARE) signaling pathway - cell viability counter screen (AID 743203; calls by dose curve; note: nearly all actives have a fitted effect of over 55% in size)
How it was run: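 Luminescence read-out (CellTiter-Glo, 30 min at room temperature) measured cell viability in the same wells as the ARE beta-lactamase reporter. HepG2 ARE-bla cells were treated with compounds for 16 hrs at 37C/5% CO2.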

[8] = qHTS assay for small molecule activators of the heat shock response signaling pathway - cell viability counter screen (AID 743209); note: nearly all actives have a fitted effect of over 50% in size
How it was run: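 HSE-bla HeLa; 1500 cells/well; overnight 37 C, 5% CO2; compound 5 h 37 C; LiveBLAzer B/G substrate 2.5 h RT; CellTiter-Glo 30 min RT; luminescence.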

[9] = qHTS assay for small molecule activators of the heat shock response signaling pathway (AID 743210; active = well fitted activation curve with a large enough effect in the signal ratio in the repeat runs, with a control signal flat, not every such curve was filed as active; the % refers to the signal ratio;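 note: HeLa cells with beta-lactamase reporter driven by heat shock elements; series mostly up to about 63 µM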)
How it was run: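 Fluorescence from a cleaved B/G FRET substrate (2.5 h, room temp) reports HSE-driven beta-lactamase in HeLa cells treated 5 h at 37 C with DMSO-dissolved compounds.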

[10] = biological target: Peroxisome proliferator-activated receptor delta (Homo sapiens) (UniProt Q03181); assay: qHTS assay to identify small molecule agonists of the peroxisome proliferator-activated receptor delta (PPARd) signaling pathway (AID 743212; calls by dose curve)
Peroxisome proliferator-activated receptor delta (Homo sapiens), sequence (Q03181 whole entry, looked up): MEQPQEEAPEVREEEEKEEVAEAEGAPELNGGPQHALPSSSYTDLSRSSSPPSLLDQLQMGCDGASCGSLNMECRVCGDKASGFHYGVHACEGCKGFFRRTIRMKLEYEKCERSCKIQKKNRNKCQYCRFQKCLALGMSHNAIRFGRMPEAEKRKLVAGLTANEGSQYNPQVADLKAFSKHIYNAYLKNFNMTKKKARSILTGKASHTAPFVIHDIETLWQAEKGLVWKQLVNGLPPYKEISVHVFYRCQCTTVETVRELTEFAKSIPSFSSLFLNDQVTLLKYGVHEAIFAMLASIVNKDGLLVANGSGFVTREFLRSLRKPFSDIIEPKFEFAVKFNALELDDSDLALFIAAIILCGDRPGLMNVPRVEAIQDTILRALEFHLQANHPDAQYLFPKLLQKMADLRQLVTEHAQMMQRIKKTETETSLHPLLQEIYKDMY
How it was run: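 Steps: seed PPARd-bla HEK293H cells; incubate 5 h, 37 C, 5% CO2; add compounds in DMSO; incubate, 37 C; add LiveBLAzer B/G FRET substrate; hold 2 h at room temperature; measure fluorescence.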

[11] = qHTS assay to identify small molecule antagonists of the peroxisome proliferator-activated receptor delta (PPARd) signaling pathway - cell viability counter screen (AID 743213); note: nearly all actives have a fitted effect of over 50% in size
How it was run: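 Luminescence from CellTiter-Glo, added after the bla read and incubated 30 min at room temperature, gives viability of HEK293H PPARd-bla cells exposed to compounds for 17 h at 37 C with 300 nM L165041.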

[12] = biological target: Peroxisome proliferator-activated receptor delta (Homo sapiens) (UniProt Q03181); assay: qHTS assay to identify small molecule antagonists of the peroxisome proliferator-activated receptor delta (PPARd) signaling pathway (AID 743215; active = well fitted inhibition curve with a large enough effect in the signal ratio in the repeat runs, not every such curve was filed as active; the % refers to the signal ratio;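 note: cells stimulated with agonist L165041 at 300 nM final during compound exposure; series mostly up to about 62 µM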)
How it was run: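 HEK293H GeneBLAzer PPARd UAS-bla reporter cells; cpd + L165041 300 nM final, 17 h 37 C; LiveBLAzer B/G FRET substrate 2 h RT; fluorescence intensity read-out. Antagonist mode.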

[13] = qHTS assay to identify small molecule antagonists of the farnesoid-X-receptor (FXR) signaling pathway - cell viability counter screen (AID 743221; active = well fitted cell-killing curve with a large enough effect in the repeat runs, not every such curve was filed as active; note: nearly all actives have a fitted effect of over 50% in size)
How it was run: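 Compound effects on cell number were measured as CellTiter-Glo luminescence in HEK 293T cells expressing FXR-UAS-bla, after 16 h at 37 C with 50 uM CDCA (final).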

[14] = biological target: Vitamin D3 receptor (Homo sapiens) (UniProt P11473); assay: qHTS assay to identify small molecule agonists of the vitamin D receptor (VDR) signaling pathway (AID 743222; calls by dose curve)
Vitamin D3 receptor (Homo sapiens), sequence (P11473 whole entry, looked up): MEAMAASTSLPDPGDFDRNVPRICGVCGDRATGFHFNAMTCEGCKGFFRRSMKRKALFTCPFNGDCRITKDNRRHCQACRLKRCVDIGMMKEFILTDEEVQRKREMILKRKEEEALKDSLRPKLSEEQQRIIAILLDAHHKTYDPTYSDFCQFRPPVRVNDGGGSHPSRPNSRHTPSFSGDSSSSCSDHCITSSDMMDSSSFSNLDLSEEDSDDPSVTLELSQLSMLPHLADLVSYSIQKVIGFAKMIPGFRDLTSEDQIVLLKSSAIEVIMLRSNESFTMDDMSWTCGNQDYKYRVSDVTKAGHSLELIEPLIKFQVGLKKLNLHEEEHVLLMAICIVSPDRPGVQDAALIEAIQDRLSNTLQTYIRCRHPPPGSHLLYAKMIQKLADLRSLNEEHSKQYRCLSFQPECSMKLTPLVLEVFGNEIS
How it was run: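 Beta-lactamase reporter readout (LiveBLAzer B/G FRET, 2 h RT) in VDR-bla cells after 16 h compound treatment at 37C, 5% CO2; cells pre-incubated 4 h before pin transfer of DMSO solutions.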

[15] = biological target: Peroxisome proliferator-activated receptor gamma (Homo sapiens) (UniProt P37231); assay: qHTS assay to identify small molecule antagonists of the peroxisome proliferator-activated receptor gamma (PPARg) signaling pathway (AID 743191; calls by dose curve; note: series mostly up to about 63 µM; nearly all actives have a fitted effect of over 30% in size)
How it was run: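 Beta-lactamase reporter under UAS control in HEK293H PPARg-bla cells; compound treatment 17 h at 37C. Read-out: fluorescence intensity after 1 h room-temperature incubation with LiveBLAzer B/G FRET substrate.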

[16] = qHTS assay to identify small molecule agonists of the peroxisome proliferator-activated receptor delta (PPARd) signaling pathway - cell viability counter screen (AID 743211); note: nearly all actives have a fitted effect of over 55% in size
How it was run: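 Following 5 h plating at 37 C and 5% CO2, PPARd UAS-bla HEK293H cells took up test compounds for 17 h. Viability was quantified by luminescence 30 min after CellTiter-Glo addition at room temperature.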

[17] = biological target: Bile acid receptor (Homo sapiens) (UniProt Q96RI1); assay: qHTS assay to identify small molecule antagonists of the farnesoid-X-receptor (FXR) signaling pathway (AID 743217; active = well fitted inhibition curve with a large enough effect in the signal ratio in the repeat runs, not every such curve was filed as active; the % refers to the signal ratio)
Bile acid receptor (Homo sapiens), sequence (Q96RI1 whole entry, looked up): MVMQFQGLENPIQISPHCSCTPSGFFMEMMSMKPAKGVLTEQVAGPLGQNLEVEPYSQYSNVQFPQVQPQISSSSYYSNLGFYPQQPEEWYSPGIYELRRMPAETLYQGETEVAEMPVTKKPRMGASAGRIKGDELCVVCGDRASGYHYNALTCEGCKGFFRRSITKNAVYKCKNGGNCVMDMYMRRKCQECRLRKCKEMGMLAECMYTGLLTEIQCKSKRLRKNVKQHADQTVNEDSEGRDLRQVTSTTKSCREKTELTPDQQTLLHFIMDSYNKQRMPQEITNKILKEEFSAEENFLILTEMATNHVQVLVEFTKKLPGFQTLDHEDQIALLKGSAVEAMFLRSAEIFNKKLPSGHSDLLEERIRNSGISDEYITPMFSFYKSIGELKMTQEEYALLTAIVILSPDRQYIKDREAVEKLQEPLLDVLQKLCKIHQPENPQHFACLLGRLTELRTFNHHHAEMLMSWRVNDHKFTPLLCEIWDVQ
How it was run: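 Read-out: beta-lactamase FRET fluorescence (LiveBLAzer B/G substrate, 2 h, room temperature) in GeneBLAzer FXR-UAS-bla HEK 293T cells. Compounds were co-dosed with 50 uM chenodeoxycholic acid (final) and incubated 16 h at 37 °C.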

[18] = qHTS assay to identify small molecule agonists of the farnesoid-X-receptor (FXR) signaling pathway - cell viability counter screen (AID 743218); note: nearly all actives have a fitted effect of over 45% in size
How it was run: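 Luminescence from CellTiter-Glo, read after 30 min at RT, reports viability of GeneBLAzer FXR-UAS-bla HEK 293T cells treated 16 h with compounds in the wells used for the beta-lactamase reporter.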

[19] = biological target: Bile acid receptor (Homo sapiens) (UniProt Q96RI1); assay: qHTS assay to identify small molecule agonists of the farnesoid-X-receptor (FXR) signaling pathway (AID 743220; active = well fitted activation curve with a large enough effect in the signal ratio in the repeat runs, not every such curve was filed as active; the % refers to the signal ratio)
How it was run: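 FXR-UAS-bla HEK 293T cells carrying a UAS-driven beta-lactamase reporter were plated for 5 h at 37C/5% CO2, then exposed to DMSO-dissolved Tox21 10K compounds for 16 h at 37C. A LiveBLAzer B/G FRET substrate was loaded for 2 h at room temperature before fluorescence reading.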

[20] = biological target: Vitamin D3 receptor (Homo sapiens) (UniProt P11473); assay: qHTS assay to identify small molecule antagonists of the vitamin D receptor (VDR) signaling pathway (AID 743223; active = well fitted inhibition curve with a large enough effect in the signal ratio in the repeat runs, not every such curve was filed as active; the % refers to the signal ratio)
How it was run: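 Beta-lactamase activity in VDR-bla cells is measured by FRET substrate fluorescence (2 h, room temperature) after cells spend 16 h at 37C with test compound and 3 nM final 1alpha,25-dihydroxyvitamin D3.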

Measured: Potency

c1ccc([C@H]2CN3CCSC3=N2)cc1
not listed: [15] | [16] | [17] | [18] | [19] | [20]
inactive: all other assays above

CCOC(C)(C)C
not listed: [6] | [9] | [13]
inactive: all other assays above

O=S(O)CO
not listed: [11] | [15] | [20]
inactive: all other assays above

CC(=O)c1ccccc1O
not listed: [9] | [10] | [12] | [15]
inactive: all other assays above

FC1(F)C(F)(F)C(F)(F)C2(F)C(F)(F)C(F)(F)C(F)(F)C(F)(F)C2(F)C1(F)F (stereo not drawn)
not listed: [6] | [7] | [20]
inactive: all other assays above

CCCCCOC(=O)CCCCC
not listed: [9] | [12] | [15] | [17] | [18] | [19]
inactive: all other assays above

CCC=O
not listed: [9] | [12] | [15] | [17] | [19]
inactive: all other assays above

NC(=O)c1ccc([N+](=O)[O-])cc1
not listed: [6] | [8] | [9] | [17] | [18] | [19] | [20]
inactive: all other assays above

CCCC(=O)O[C@]1(C(=O)CO)CC[C@H]2[C@@H]3CCC4=CC(=O)CC[C@]4(C)[C@H]3[C@@H](O)C[C@@]21C
not listed: [6] | [7] | [11] | [12] | [17] | [19] | [20]
inactive: all other assays above

O=C(CCCN1CCN(c2ccccn2)CC1)c1ccc(F)cc1
not listed: [6] | [12] | [17] | [19]
inactive: all other assays above

Nc1c[n+](N2CCOCC2)no1
not listed: [4] | [14] | [15] | [20]
inactive: all other assays above

C=CCCCCCCCCC=O
inactive: [1] | [2] | [3] | [4] | [5] | [9] | [11] | [12] | [18] | [13] | [20]

C[N+](C)(C)CCCCCC[N+](C)(C)C
not listed: [8] | [13] | [14] | [15] | [18] | [20]
inactive: all other assays above

N#Cc1ccc(C2CCCc3cncn32)cc1 (stereo not drawn)
not listed: [6] | [12] | [15] | [17] | [19]
inactive: all other assays above

C1OCOCO1
not listed: [6] | [14] | [15] | [20]
inactive: all other assays above

CO/N=C(/C(=O)N[C@@H]1C(=O)N2C(C(=O)OCOC(=O)C(C)(C)C)=C(C)CS[C@H]12)c1csc(N)n1
not listed: [4] | [15] | [20]
inactive: all other assays above

NC(CSCC(=O)O)C(=O)O (stereo not drawn)
not listed: [7] | [12] | [15] | [18]
inactive: all other assays above

N=C(N)c1ccc2cc(OC(=O)c3ccc(N=C(N)N)cc3)ccc2c1
not listed: [6] | [15] | [18]
inactive: all other assays above

Oc1ccc(C2CNCCc3c2cc(O)c(O)c3Cl)cc1 (stereo not drawn)
not listed: [6] | [8] | [10] | [12] | [15] | [17] | [19]
inactive: all other assays above

O=C(O)CNC(=O)c1ccc([N+](=O)[O-])cc1
not listed: [7] | [9] | [11] | [15] | [20]
inactive: all other assays above

NS(=O)(=O)c1ccccc1Cl
not listed: [5] | [13] | [15] | [16] | [17] | [18] | [19] | [20]
inactive: all other assays above

CCCCC/C=C\CCC=O
not listed: [6] | [10] | [12] | [15] | [17] | [19]
inactive: all other assays above

Cc1ccc(C#N)cc1
not listed: [6] | [13] | [15] | [20]
inactive: all other assays above

O=[N+]([O-])c1ccc(F)cc1F
not listed: [6] | [8] | [15] | [17] | [18] | [19]
inactive: all other assays above

CCOC(=O)CCC(C)=O
not listed: [7] | [8] | [9] | [13] | [15]
inactive: all other assays above

OCCCC1CCCCC1
not listed: [7] | [14] | [15] | [17] | [19] | [20]
inactive: all other assays above

CC(C)(O)C#CC(C)(C)O
inactive: [1] | [2] | [3] | [4] | [5] | [6] | [16] | [10] | [11] | [12] | [13]
